Results filed as inconclusive are left out. Unmarked numbers belong to inactive results. Active and inactive are the calls of the source. The call rests on the fitted dose curve; in most records, active means well fitted inhibition curve with a large enough effect; inconclusive means small, poorly fitted or top-dose-only effect; inactive means flat fitted curve, though single readings scatter.
System: CRL-7250
Assay: Cytotoxic Profiling of Annotated Libraries Using Quantitative High-Throughput Screening (AID 1296008); further: nearly all actives have a fitted effect of over 60% in size
Conditions: Five cell lines viability, CellTiter-Glo ATP luminescence, 48-72 h; max response: stronger effect = lower value
Procedure, shortened: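 Cells exposed to compounds for 48 or 72 hr at 37 degrees Celsius. Viability read as ATP-coupled luminescence with CellTiter-Glo after 10 min at room temperature.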
On the % scale 0 is the no-effect control and ±100 the full control effect; potency means the concentration at half of the fitted maximal effect.

Going from C[C@H](O)[C@H](O)/C=C/c1cccc(O)c1CO to O=C(/C=C/c1ccc(O)cc1)N[C@@H](Cc1ccc(O)cc1)C(=O)O, the max response falls from -1.75% to -6.91%.

Compared with O=C(O)c1cc2cccc([N+](=O)[O-])c2[nH]1, Cc1cc(OCc2nc(-c3ccccc3Cl)cs2)ccc1OCC(=O)O is higher in max response: -12.6% for the first, -3.46% for the second.

Going from COc1cc(/C=C/C=O)cc(OC)c1O[C@@H]1O[C@H](CO)[C@@H](O)[C@H](O)[C@H]1O to CC(O)CO[C@@H]1O[C@H](CO)[C@@H](O)[C@H](O)[C@H]1O (some centres undefined), the max response rises from -11.6% to -3.19%.

Going from Cc1cc(C)nc(NS(=O)(=O)c2ccc(NC(=S)NC(=O)COc3ccc(Br)cc3Cl)cc2)n1 to CCn1cc(NC(=S)Nc2cc(Cl)ccc2OC)c(C(N)=O)n1, the max response falls from 3.21% to -6.99%.

Compared with C=C1[C@H](OC(C)=O)[C@H]2[C@@H](OC(C)=O)[C@](C)(OC(C)=O)C[C@]2(OC(C)=O)C(=O)[C@H](C)/C=C/C(C)(C)C(=O)[C@H](OC(=O)C(C)CC)[C@H]1OC(C)=O (some centres undefined), C/C=C(\C)C(=O)O[C@H]1[C@@H](O[C@]2(COC(=O)CC(C)C)O[C@H](COC(=O)C(C)CC)[C@@H](OC(C)=O)[C@@H]2O)O[C@H](COC(C)=O)[C@@H](O)[C@@H]1O (some centres undefined) is higher in max response: -1.41% for the first, 0.451% for the second.

Going from CC1(C)CC[C@]2(C(=O)O[C@@H]3O[C@H](CO)[C@@H](O)[C@H](O)[C@H]3O)CC[C@]3(C)C(=CCC4[C@@]5(C)CC[C@H](O[C@@H]6O[C@H](C(=O)O)[C@@H](O)[C@H](O[C@@H]7O[C@H](CO)[C@H](O)[C@H](O)[C@H]7O)[C@H]6O)C(C)(C)C5CC[C@]43C)C2C1 (some centres undefined) to CC1CC[C@]2(C(=O)O)CC[C@]3(C(=O)O)C(=CCC4[C@@]5(C)CC[C@H](OC6OC(C)C(O)C(OC7OC(CO)C(O)C(O)C7O)C6O)C(C)(C)C5CC[C@]43C)C2C1C (some centres undefined), the max response falls from -0.842% to -0.92%.

Going from C=C1C(OC2OCC(O)C(O)C2O)CC2C(C)(C)C(O)CCC2(C)C1CC/C(C)=C\CO (centres undefined) to CC1(C=O)CC[C@]2(C(=O)O[C@@H]3O[C@H](CO)[C@@H](O)[C@H](O)[C@H]3O)CC[C@]3(C)C(=CCC4[C@@]5(C)C[C@H](O)[C@H](O[C@@H]6OC[C@@H](O)[C@H](O)[C@H]6O)[C@@](C)(CO)C5CC[C@]43C)C2C1 (some centres undefined), the max response rises from -6.07% to -5.25%.

Compared with O=C(O)[C@@H]1C[C@H]2C[C@@H](CCc3nn[nH]n3)CC[C@H]2CN1, N#C[C@@H]1CCCN1C(=O)CNC12CC3CC(CC(O)(C3)C1)C2 is higher in max response: 0.564% for the first, 2.02% for the second.

Compared with C=CC[C@]12C[C@@H](OC)C(=O)C(OC)=C1O[C@@H](c1cc(OC)c3c(c1)OCO3)[C@@H]2C, COc1cc(O)c([C@@H](CC(=O)N2CC(C)CC(C)C2)c2ccc3c(c2)OCO3)c(OC)c1 (some centres undefined) is lower in max response: 4.3% for the first, -6.18% for the second.

Going from O=C1N=C(N2CCOCC2)CN1c1ccc(Cl)cc1 to N#Cc1ccc(C(=O)N2CCC3(CC2)N=C(N)c2c(F)ccc(F)c2N3)cn1, the max response falls from -3.02% to -4.2%.

Compared with CC/C=C/CC1=C(CCCCC(CCC(=O)O)OC(C)=O)CCC1=O (centres undefined), CCO[C@@H]1OC(=O)C[C@@H]1NC(=O)[C@@H]1CCCN1C(=O)[C@@H](NC(=O)c1ccc(N)c(Cl)c1)C(C)(C)C is higher in max response: -18.8% for the first, 1.63% for the second.

First: CC(C)(O)/C=C/C1=CC(=O)[C@@](C)(O)C[C@H]1O
Second: CC1(C)CCCC2(C)C1CC=C1C(=O)OC(O)C12O (centres undefined)
The max response of the first is higher: -5.51% for the first, -7.54% for the second.

Compared with COc1ccc([C@@]2(O)c3c(ccc4c3OC(C)(CCC=C(C)C)C=C4)NC(=O)[C@@H]2OC)cc1 (some centres undefined), CC1=CC2/C=C(\C)CC[C@@H](O)[C@@H](O)[C@@H]3O[C@@H]3C(=O)[C@]23C(=O)N[C@@H](CC(C)C)[C@@H]3[C@@H]1C (some centres undefined) is lower in max response: 4.89% for the first, -29.8% for the second.

First: C[C@@H]1C(=O)O[C@H]2[C@H](O)C34[C@H]5C[C@@H](C(C)(C)C)C36[C@@H](OC(=O)[C@@H]6O)O[C@@]4(C(=O)O5)[C@@]12O (some centres undefined)
Second: CC1CC(C(O)C(C)(C)O)OC2CC3(C)C4(C)CCC5C(C)(C)C(=O)CCC5(C)C4CCC3(O)C12O (centres undefined)
The max response of the first is higher: 3.72% for the first, 3.36% for the second.

Going from C=C[C@H]1[C@H](O[C@@H]2O[C@H](CO)[C@@H](O)[C@H](O)[C@H]2O)OC=C(C(=O)OC)[C@H]1C[C@@H]1c2cc(O)c(O)cc2CCN1C(C)=O to OC[C@H]1O[C@@H](OCCc2ccc(O)cc2)[C@H](O[C@@H]2OC[C@](O)(CO)[C@H]2O)[C@@H](O)[C@@H]1O, the max response rises from -23.5% to -6.14%.

In the case of Nc1nc(-n2cc(C(=O)O)c(=O)c3cc(F)c(N4CC(O)C4)c(Cl)c32)c(F)cc1F, the max response is reported as -9.26%.

With COc1cc2c(cc1OC)-c1[nH]nc(Nc3cccc(F)c3)c1C2 the Potency was 461 nM (active).
COc1cc(OC)c(/C=C/S(=O)(=O)Cc2ccc(OC)c(NCC(=O)O)c2)c(OC)c1 was tested, and the Potency was 231 nM (active).
For COc1cc2c(cc1O)CC[C@H]1[C@@H]2CC[C@]2(C)[C@H](O)CC[C@@H]12, the Potency was 14600 nM (active).
In the case of CN(C)C/C=C/C(=O)Nc1cccc(C(=O)Nc2cccc(Nc3ncc(Cl)c(-c4c[nH]c5ccccc45)n3)c2)c1, the Potency is reported as 259 nM (active).
CCC(C)C(=O)O[C@H]1CCC=C2C=C[C@H](C)[C@H](CC[C@@H](O)C[C@@H](O)CC(=O)O)[C@H]21 (some centres undefined) was tested, and the Potency was 7960 nM (active).
Cc1ccc(S(=O)(=O)Cc2nc(-c3ccc(C(=O)NCc4cccnc4)cc3)oc2C)cc1 was tested, and the Potency was 65.1 nM (active).

In the case of COc1ccc(-c2ccc(-c3cn(C(=O)N4CCCCC4c4ccccc4)nn3)cc2)cc1 (centres undefined), the outcome is reported as “inactive”.
In the case of C[C@@H]1CC[C@]2(C(=O)O[C@@H]3O[C@H](CO)[C@@H](O)[C@H](O)[C@H]3O)CC[C@]3(C)C(=CCC4[C@@]5(C)C[C@@H](O)[C@H](O)[C@](C)(C(=O)O)C5CC[C@]43C)[C@@H]2[C@]1(C)O (some centres undefined), the outcome is reported as “inactive”.

Reference: PubChem BioAssay (NCATS)
